Whole data set: some 33,000 sequences, median “E-score (-0.5 to 0.5)” near -0.032, cut for the highest 2% near 0.36. Many of the other results were omitted from the sample, so the highest values are more common in it than they were.
What follows are sequences tested against T1, Sko1 (UniProt Q02100) (assay: PBM E-score (8-mer binding enrichment) (E-score (-0.5 to 0.5)); higher = stronger / more preferred TF binding). Conditions: protein concentration: 200 nM; construct: GST-full length.
T1 sequence: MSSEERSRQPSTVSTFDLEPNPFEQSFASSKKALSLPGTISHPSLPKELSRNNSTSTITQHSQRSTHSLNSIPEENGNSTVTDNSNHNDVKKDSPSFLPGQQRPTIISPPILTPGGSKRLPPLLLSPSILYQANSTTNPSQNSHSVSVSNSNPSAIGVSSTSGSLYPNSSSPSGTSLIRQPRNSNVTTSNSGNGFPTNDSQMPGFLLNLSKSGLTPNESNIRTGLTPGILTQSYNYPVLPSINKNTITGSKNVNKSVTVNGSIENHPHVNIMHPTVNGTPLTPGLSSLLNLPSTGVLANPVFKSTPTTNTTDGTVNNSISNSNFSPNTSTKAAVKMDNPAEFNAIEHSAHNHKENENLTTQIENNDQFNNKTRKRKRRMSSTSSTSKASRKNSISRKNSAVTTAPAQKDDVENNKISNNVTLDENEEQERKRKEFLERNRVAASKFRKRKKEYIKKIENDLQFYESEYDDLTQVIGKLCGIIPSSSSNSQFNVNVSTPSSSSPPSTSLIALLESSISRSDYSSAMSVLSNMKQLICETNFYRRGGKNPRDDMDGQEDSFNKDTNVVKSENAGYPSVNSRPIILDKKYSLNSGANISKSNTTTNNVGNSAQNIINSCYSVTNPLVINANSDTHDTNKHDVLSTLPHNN
Outline: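 Masliner-normalised scans of fluorescent anti-GST signal were the basis for scoring. That signal came from GST-tagged yeast transcription factors applied at about 100-200 nM to double-stranded universal all-10-mer Agilent arrays on fresh or once-stripped slides. Each ungapped eight-base word, pooled with its reverse complement, received an E-score from the Universal PBM Analysis Suite.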

Sequence | PBM E-score
CCCTGAGC | -0.145
AAAGAACT | -0.0725
CTGCGTCC | -0.112
TCATTGAA | 0.146
TAATATTA | 0.362
ACGTAAGA | 0.476
GGTAATTA | 0.239
CCGTAATC | 0.111
CTACGTGC | 0.354
AATACGTG | 0.458
AACGTACT | 0.37
AGACGTAA | 0.447
CCCTAGAG | -0.32
ACGTGCCG | 0.243
ATGTGTGG | -0.144
AACACGAG | 0.033
CTCAGCCC | -0.249
GTGATGTA | 0.397
AGACGAAA | 0.199
CTTCGTAA | 0.287
ATGTATGA | 0.288
AAAGACGG | -0.111
CGCCTACC | -0.145
AAGGATCG | 0.0147
ATGAAGGA | 0.0878

Sequence | PBM E-score
GAAGTTGC | -0.0684
AGACAGCC | -0.219
ACGTGTCT | 0.381
ATTAGGTC | 0.207
CGTTACGA | 0.349
CACGTAAC | 0.449
ATACCGTG | -0.0765
GGGACGTA | 0.319
GCCTTAGC | -0.113
GCATCTCC | -0.341
CCGCGTAA | 0.318
CGTGATGA | 0.36
AAATTCGT | 0.339
TGAGTACA | -0.0184
CAATGACA | 0.229
CTACTCAC | 0.168
CACACATA | 0.0532
AAAGGTGA | -0.09
CGTAACAG | 0.374
ACGTACCG | 0.372
GGTACGTA | 0.454
CAAGTCGC | -0.173
AGCTCTTA | 0.0315
GCGACGGA | -0.237
TCGTATCA | 0.241

Sequence | PBM E-score
ACCCTGAT | -0.0969
ACGACGTG | 0.365
AAATATTA | 0.295
CCGCGGGA | -0.201
GTGACATA | 0.381
CAATCTGG | -0.104
ACGTCAAC | 0.469
AGCGCTGC | -0.167
AAGACGGA | -0.0952
ACGTATCG | 0.452
CACGTAGA | 0.39
AAGTGATC | 0.112
GGATCACC | -0.181
AGAACGTC | 0.314
ACGTGTTG | 0.426
AAATCAGG | 0.0636
CCCTATGA | 0.0198
AATTGTGA | 0.233
AGACGTTG | 0.111
AATAATCT | 0.125
CGACGTGC | 0.22
CGACGTCA | 0.486
AGTAGTCC | 0.0244
ATGACGAC | 0.466
CCGTGACA | -0.14

Sequence | PBM E-score
AGGTAGAT | -0.0309
GCAGTCAA | -0.262
CAGATGAC | 0.37
GAGATGAC | 0.254
CATTACGG | 0.292
CGTAACCA | 0.389
GACTGGCC | -0.338
AGAGTAGC | -0.00834
CCATTACC | -0.148
GACGTCGC | 0.334
CCGCCCTC | -0.23
CATTGAGG | -0.021
AAGGTTTA | -0.0389
ATGTAATC | 0.313
GTGCTTCA | 0.0642
AGGGCGAT | -0.0344
AGTGACAA | 0.0709
ACGATTAC | 0.369
GGAACGTA | 0.289
CCGTCAAG | -0.0482
GATTACGA | 0.418
CAATGATC | 0.0721
CTGGGTTC | -0.145
ACTACGTG | 0.415
GCGTAGGA | 0.0517

Sequence | PBM E-score
GCACTGCA | 0.0142
AGTGCGTC | 0.225
CTGACCTC | -0.296
ATGACACC | 0.26
AATCCAAT | 0.0698
AGCGTACT | -0.0878
TCCCGTCA | 0.218
CGTATGTC | 0.321
ACGTAGAT | 0.452
CTAGACTA | -0.139
CGTATTTC | 0.367
CCGTGACG | 0.396
GGGTCAGA | -0.219
GTACATGA | 0.184
CTGGTGGA | -0.185
AGCCAGCT | -0.097
CTACGTAA | 0.489
ACACGTTC | 0.214
CTGACGAA | 0.373
GAGCTCCA | -0.129
AAGTAAAG | -0.152
CAAACCAG | -0.071
CCGCGTCG | -0.127
AGCGTATA | 0.15
CGCAAGCA | 0.0501

Sequence | PBM E-score
AGGTTGCA | 0.0863
CCCCACGG | -0.22
GGGGAGTA | -0.124
GCAACCGC | -0.139
CACACGTC | 0.446
CTCCAGGA | -0.0718
CAAATATC | 0.109
ATCGTAAA | 0.32
GTAGAGGA | -0.194
ACGTAAAC | 0.459
CAATGCCG | -0.128
AGACGCAC | 0.104
AGGTATAT | 0.184
GTCGTCAA | 0.239
TTACATAA | 0.407
ACTTAGCG | 0.0634
ACCGGCCT | -0.0244
CAATAGTC | -0.085
CGCACTGA | 0.0222
ATTTTGGC | 0.11
AACGTAAA | 0.425
CCCGGGTC | -0.204
CTTGCGTC | 0.27
CCGATGAA | -0.198
ATAATATA | 0.268

Sequence | PBM E-score
CCGAGATC | -0.237
AACGTCGT | 0.247
ATAATTAA | 0.285
CGCGTACA | 0.209
GGCATTGA | -0.104
ACTAGATC | -0.0827
CCGAGATA | 0.00305
AATGATGG | 0.189
GACGGTAC | 0.171
CCTACGTC | 0.427
AATTTCAG | 0.0849
ACGTATCT | 0.419
AGACGGAA | -0.136
AAGGTCGA | -0.0566
CGTCACGA | 0.443
ACGTCAAG | 0.444
CGCCCGGA | -0.211
CAACGTCG | 0.222
CCACGCAA | 0.308
GACGTGCC | 0.266
CCCTAGGC | -0.269
CGTAATAA | 0.434

— the supplement of paper PMC3334620
